# Laboratory results taken from PubChem BioAssay (Tox21).
# Where “and” joins values, the source holds several entries; their conditions need not be identical. Equal entries are not always repeated. Values without a mark were called inactive. A call without a number means that no potency is given here. Calls of active or inactive are those of the source. Unless noted, calls follow the shape of the dose curve; as a rule, active = well fitted curve in the direction sought with a large enough effect in the repeat runs; inconclusive = weak or mixed curves; inactive = no such curve, though single readings can be large; an effect the other way counts as inactive or inconclusive.
# Legend:
# [1] = target: Androgen receptor (Homo sapiens) (UniProt P10275); test: qHTS assay to identify small molecule antagonists of the androgen receptor (AR) signaling pathway using the MDA cell line (AID 743042; also: potency is read from the fitted curve at half-maximal effect; nearly all actives have a fitted effect of over 55% in size)
# Procedure, shortened: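 MDA-kb2 breast carcinoma cells carrying MMTV-luciferase (AR/GR responsive) were co-treated with compounds and the agonist R1881 for 16 h at 37C. Inhibition read as ONE-Glo luminescence; CellTiter-Fluor fluorescence measured in parallel for cytotoxicity.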
# [2] = target: Estrogen receptor (Homo sapiens) (UniProt P03372); test: qHTS assay to identify small molecule antagonists of the estrogen receptor alpha (ER-alpha) signaling pathway (AID 743069; active = well fitted curve in the direction sought with a large enough effect in the signal ratio in the repeat runs, not every such curve was filed as active; inconclusive = weak or mixed curves, or effect the other way; inactive = no such curve, though single readings can be large or run the other way; the % refers to the signal ratio; also: potency is read from the fitted curve at half-maximal effect)
# Procedure, shortened: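 Reporter cells (ER-alpha-bla, HEK293 background) are conditioned overnight in stripped-serum medium (2% charcoal-stripped FBS). Compound and 17beta-estradiol exposure runs 18 hr at 37C, 5% CO2.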
# [3] = target: Estrogen receptor (Homo sapiens) (UniProt P03372); test: qHTS assay to identify small molecule agonists of the estrogen receptor alpha (ER-alpha) signaling pathway using the BG1 cell line (AID 743079); also: nearly all actives have a fitted effect of over 20% in size; also: potency is read from the fitted curve at half-maximal effect
# [4] = qHTS assay to identify small molecule antagonists of the glucocorticoid receptor (GR) signaling pathway - cell viability counter screen (AID 720693); also: nearly all actives have a fitted effect of over 55% in size; also: potency is read from the fitted curve at half-maximal effect
# [5] = qHTS assay to identify small molecule phospholipidosis (PLD) inducers (AID 1259344; active = well fitted curve in the direction sought with a large enough effect; inconclusive = small, poorly fitted or top-dose-only effect, or another doubt; inactive = no such curve, though single readings can be large; an effect the other way counts as inactive or inconclusive; also: potency is read from the fitted curve at half-maximal effect)
# Procedure, shortened: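 Quantitative HTS in HepG2: compound plus LipidTOX Red dye for 24 h, paraformaldehyde fixation with Hoechst 33342, widefield high-content imaging; amiodarone as positive and DMSO as negative control.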
# [6] = qHTS assay to identify small molecule agonists of the AP-1 signaling pathway (AID 1159526; calls by dose curve)
# [7] = target: Peroxisome proliferator-activated receptor gamma (Homo sapiens) (UniProt P37231); test: qHTS assay to identify small molecule antagonists of the peroxisome proliferator-activated receptor gamma (PPARg) signaling pathway (AID 743191; calls by dose curve; also: nearly all actives have a fitted effect of over 30% in size; also: potency is read from the fitted curve at half-maximal effect)
# Procedure, shortened: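 GeneBLAzer PPARg UAS-bla HEK293H cells, 5 h post-plating, exposed to compounds 17 h at 37C. LiveBLAzer B/G FRET substrate added for 1 h at room temperature; beta-lactamase reporter read by fluorescence intensity.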
# [8] = target: Bile acid receptor (Homo sapiens) (UniProt Q96RI1); test: qHTS assay to identify small molecule agonists of the farnesoid-X-receptor (FXR) signaling pathway (AID 743220; active = well fitted activation curve with a large enough effect in the signal ratio in the repeat runs, not every such curve was filed as active; inconclusive = weak or mixed curves, or effect the other way; the % refers to the signal ratio)
# Procedure, shortened: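 Beta-lactamase reporter under UAS control in GeneBLAzer FXR HEK 293T cells (5000/well) measured with LiveBLAzer FRET substrate after 2 h at room temperature. Compound exposure lasted 16 h at 37C.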
# [9] = target: Androgen receptor (Homo sapiens) (UniProt P10275); test: qHTS assay to identify small molecule antagonists of the androgen receptor (AR) signaling pathway (AID 743035; active = well fitted inhibition curve with a large enough effect in the signal ratio in the repeat runs, not every such curve was filed as active; inconclusive = weak or mixed curves, or effect the other way; inactive = no such curve, though single readings can be large or run the other way; the % refers to the signal ratio; also: potency is read from the fitted curve at half-maximal effect)
# Procedure, shortened: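 Using qHTS, AR-UAS-bla GripTite HEK293 cells received compound, then R1881, and were cultured 16 h at 37C/5% CO2 before a 2 h room-temperature LiveBLAzer B/G FRET substrate step and fluorescence measurement.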
# [10] = target: Vitamin D3 receptor (Homo sapiens) (UniProt P11473); test: qHTS assay to identify small molecule antagonists of the vitamin D receptor (VDR) signaling pathway (AID 743223; active = well fitted inhibition curve with a large enough effect in the signal ratio in the repeat runs, not every such curve was filed as active; inconclusive = weak or mixed curves, or effect the other way; inactive = no such curve, though single readings can be large or run the other way; the % refers to the signal ratio)
# Procedure, shortened: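 Quantitative HTS in VDR-bla reporter cells stimulated with 1alpha,25-dihydroxyvitamin D3, 3 nM final. Compound exposure 16 h, 37C, 5% CO2. Read-out: beta-lactamase FRET substrate fluorescence, 2 h RT.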
# [11] = target: Peroxisome proliferator-activated receptor gamma (Homo sapiens) (UniProt P37231); test: qHTS assay to identify small molecule agonists of the peroxisome proliferator-activated receptor gamma (PPARg) signaling pathway (AID 743094; active = well fitted activation curve with a large enough effect in the signal ratio in the repeat runs, not every such curve was filed as active; inconclusive = weak or mixed curves, or effect the other way; inactive = no such curve, though single readings can be large or run the other way; the % refers to the signal ratio)
# Procedure, shortened: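 Following 5 h plating at 37C, PPARg-bla HEK293H cells receive compound or DMSO for 17 h; fluorescence intensity is recorded after LiveBLAzer B/G loading for 1 h at room temperature.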
# [12] = target: Nuclear receptor subfamily 1 group I member 2 (Rattus norvegicus) (UniProt Q9R1A7); test: Rat pregnane X receptor (rPXR) activation by small molecules, qHTS assay (AID 1346983); conditions: rPXR luciferase reporter cells, One-Glo luminescence, 24 h; max activation: active compounds read high; also: nearly all actives have a fitted effect of over 20% in size
# Procedure, shortened: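 Cell-based rPXR activation assay: rPXR cells, 2,000 per well, rested 5hr at 37 C, then exposed to compounds in DMSO for 24 hr at 37 C. Luciferase activity read by One-Glo luminescence after 30 min at room temperature.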
# [13] = target: Nuclear receptor subfamily 1 group I member 2 (Homo sapiens) (UniProt O75469); test: CYP3A4 induction through human pregnane X receptor (PXR) by small molecules, qHTS assay (AID 1346984); also: nearly all actives have a fitted effect of over 40% in size
# Procedure, shortened: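 qHTS, concentration-response format: HepG2 DPX-2 line, PXR/CYP3A4-luc. Exposure 24 h, 37C. Substrate Luciferin-IPA 3uM final, 3 h. Detection One-Glo, 30 min RT.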
# [14] = qHTS assay for small molecule agonists of the antioxidant response element (ARE) signaling pathway (AID 743202; active = well fitted activation curve with a large enough effect in the signal ratio in the repeat runs, not every such curve was filed as active; inconclusive = weak or mixed curves, or effect the other way; inactive = no such curve, though single readings can be large or run the other way; the % refers to the signal ratio; also: potency is read from the fitted curve at half-maximal effect)
# Procedure, shortened: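 Agonist mode reporter screen: HepG2 cells with ARE-controlled beta-lactamase are incubated with test compounds for 16 h at 37 C, and beta-lactamase activity is measured as fluorescence of cleaved B/G FRET substrate.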
# [15] = target: Androgen receptor (Homo sapiens) (UniProt P10275); test: qHTS assay to identify small molecule agonists of the androgen receptor (AR) signaling pathway (AID 743036; active = well fitted activation curve with a large enough effect in the signal ratio in the repeat runs, with a control signal flat, not every such curve was filed as active; inconclusive = weak or mixed curves, or effect the other way; inactive = no such curve, though single readings can be large or run the other way; the % refers to the signal ratio)
# Procedure, shortened: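 Screening used 2,000 AR-bla HEK293 cells per well, treated 16 h at 37C with test compounds in DMSO alongside positive and DMSO-only controls; beta-lactamase activity was then read by LiveBLAzer B/G FRET fluorescence after 2 h at room temperature.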
# Chain of Peroxisome proliferator-activated receptor gamma (Homo sapiens) (P37231 whole entry, looked up): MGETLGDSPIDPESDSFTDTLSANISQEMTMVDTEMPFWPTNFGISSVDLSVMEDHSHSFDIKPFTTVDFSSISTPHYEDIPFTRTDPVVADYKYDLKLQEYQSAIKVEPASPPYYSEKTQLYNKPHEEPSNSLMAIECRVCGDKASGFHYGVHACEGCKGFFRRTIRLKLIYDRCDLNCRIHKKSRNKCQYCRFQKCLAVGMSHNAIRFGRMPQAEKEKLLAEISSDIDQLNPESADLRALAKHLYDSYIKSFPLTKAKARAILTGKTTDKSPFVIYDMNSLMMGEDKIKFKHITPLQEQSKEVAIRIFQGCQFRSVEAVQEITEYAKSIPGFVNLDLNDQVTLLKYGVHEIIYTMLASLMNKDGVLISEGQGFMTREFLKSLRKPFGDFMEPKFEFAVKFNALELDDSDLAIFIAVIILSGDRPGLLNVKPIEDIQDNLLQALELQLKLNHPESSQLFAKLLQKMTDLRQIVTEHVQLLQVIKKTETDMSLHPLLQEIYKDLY
# Chain of Androgen receptor (Homo sapiens) (P10275 whole entry, looked up): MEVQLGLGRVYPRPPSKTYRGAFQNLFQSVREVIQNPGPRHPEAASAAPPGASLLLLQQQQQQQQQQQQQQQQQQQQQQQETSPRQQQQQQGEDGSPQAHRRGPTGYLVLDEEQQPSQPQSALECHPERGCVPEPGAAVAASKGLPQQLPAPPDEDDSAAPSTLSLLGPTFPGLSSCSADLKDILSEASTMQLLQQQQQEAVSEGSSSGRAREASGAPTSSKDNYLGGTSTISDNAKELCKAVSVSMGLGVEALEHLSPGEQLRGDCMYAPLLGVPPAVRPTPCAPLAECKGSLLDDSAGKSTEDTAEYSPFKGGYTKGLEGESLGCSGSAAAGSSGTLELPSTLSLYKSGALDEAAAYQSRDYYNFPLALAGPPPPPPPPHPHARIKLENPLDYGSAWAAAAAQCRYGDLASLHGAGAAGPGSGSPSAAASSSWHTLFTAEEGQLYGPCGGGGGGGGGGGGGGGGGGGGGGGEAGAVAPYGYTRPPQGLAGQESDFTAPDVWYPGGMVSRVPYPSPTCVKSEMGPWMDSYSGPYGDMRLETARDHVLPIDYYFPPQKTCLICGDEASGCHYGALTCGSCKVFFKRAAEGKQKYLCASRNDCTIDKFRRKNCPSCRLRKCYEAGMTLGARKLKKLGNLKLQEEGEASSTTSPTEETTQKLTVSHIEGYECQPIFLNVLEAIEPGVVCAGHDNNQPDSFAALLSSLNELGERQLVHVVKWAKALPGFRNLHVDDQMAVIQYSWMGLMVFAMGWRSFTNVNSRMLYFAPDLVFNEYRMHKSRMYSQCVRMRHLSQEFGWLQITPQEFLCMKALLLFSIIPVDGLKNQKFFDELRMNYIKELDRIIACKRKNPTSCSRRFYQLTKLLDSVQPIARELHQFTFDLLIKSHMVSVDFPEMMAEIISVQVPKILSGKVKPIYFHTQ
# Chain of Vitamin D3 receptor (Homo sapiens) (P11473 whole entry, looked up): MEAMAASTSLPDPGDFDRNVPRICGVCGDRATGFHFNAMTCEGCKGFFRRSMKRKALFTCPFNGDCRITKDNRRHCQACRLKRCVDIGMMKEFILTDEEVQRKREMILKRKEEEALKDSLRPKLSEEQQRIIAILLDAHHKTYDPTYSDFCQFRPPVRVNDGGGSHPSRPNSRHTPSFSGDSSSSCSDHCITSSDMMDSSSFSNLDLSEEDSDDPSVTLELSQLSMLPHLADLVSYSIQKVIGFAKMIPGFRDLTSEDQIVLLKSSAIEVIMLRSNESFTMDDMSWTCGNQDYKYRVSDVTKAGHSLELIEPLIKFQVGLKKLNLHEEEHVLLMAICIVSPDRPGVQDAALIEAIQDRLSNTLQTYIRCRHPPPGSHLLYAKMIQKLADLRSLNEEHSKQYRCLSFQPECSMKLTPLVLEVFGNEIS
# Chain of Estrogen receptor (Homo sapiens) (P03372 whole entry, looked up): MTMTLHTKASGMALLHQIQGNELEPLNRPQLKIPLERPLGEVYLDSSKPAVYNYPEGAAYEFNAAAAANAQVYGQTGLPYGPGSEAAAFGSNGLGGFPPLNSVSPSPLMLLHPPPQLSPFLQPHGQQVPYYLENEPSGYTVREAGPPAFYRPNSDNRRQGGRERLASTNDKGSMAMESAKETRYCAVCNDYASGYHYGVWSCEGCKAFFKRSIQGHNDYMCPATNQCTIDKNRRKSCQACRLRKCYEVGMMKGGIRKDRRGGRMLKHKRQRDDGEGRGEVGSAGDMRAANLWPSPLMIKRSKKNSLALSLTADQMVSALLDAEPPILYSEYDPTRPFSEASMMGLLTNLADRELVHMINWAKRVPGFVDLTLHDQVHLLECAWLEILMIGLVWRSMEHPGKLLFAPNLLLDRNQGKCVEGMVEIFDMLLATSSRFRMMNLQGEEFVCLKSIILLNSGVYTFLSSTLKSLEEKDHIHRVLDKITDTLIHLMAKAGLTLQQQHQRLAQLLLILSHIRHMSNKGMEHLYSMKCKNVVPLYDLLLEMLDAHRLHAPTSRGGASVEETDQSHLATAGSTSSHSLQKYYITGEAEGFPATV
# Chain of Bile acid receptor (Homo sapiens) (Q96RI1 whole entry, looked up): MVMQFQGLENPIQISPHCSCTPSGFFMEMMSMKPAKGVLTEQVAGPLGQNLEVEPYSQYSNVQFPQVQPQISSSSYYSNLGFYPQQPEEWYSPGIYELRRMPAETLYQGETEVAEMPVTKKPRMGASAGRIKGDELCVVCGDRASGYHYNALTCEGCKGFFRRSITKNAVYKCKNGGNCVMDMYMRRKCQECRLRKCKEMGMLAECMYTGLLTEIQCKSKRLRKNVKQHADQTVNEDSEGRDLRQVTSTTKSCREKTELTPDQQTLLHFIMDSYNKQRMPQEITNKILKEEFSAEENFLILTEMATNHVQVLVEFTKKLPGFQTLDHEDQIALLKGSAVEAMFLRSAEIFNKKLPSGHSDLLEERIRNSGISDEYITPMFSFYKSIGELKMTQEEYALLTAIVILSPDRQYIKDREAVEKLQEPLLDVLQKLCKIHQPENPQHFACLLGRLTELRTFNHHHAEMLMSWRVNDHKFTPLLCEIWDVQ
# Chain of Nuclear receptor subfamily 1 group I member 2 (Rattus norvegicus) (Q9R1A7 whole entry, looked up): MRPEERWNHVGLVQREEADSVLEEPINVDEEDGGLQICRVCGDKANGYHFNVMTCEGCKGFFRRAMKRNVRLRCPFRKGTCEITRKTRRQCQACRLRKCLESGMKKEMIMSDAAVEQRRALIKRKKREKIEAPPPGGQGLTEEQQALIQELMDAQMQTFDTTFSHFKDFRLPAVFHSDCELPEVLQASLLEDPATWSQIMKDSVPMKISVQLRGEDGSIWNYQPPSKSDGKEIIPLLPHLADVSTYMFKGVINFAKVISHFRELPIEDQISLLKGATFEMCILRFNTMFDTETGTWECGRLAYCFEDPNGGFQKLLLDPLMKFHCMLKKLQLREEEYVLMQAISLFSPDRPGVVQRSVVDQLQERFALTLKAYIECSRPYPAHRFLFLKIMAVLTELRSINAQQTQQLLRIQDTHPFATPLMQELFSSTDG
structure (smiles),measurement,setting,value
CO/C=C(/C(=O)OC)c1ccccc1Oc1cc(Oc2ccccc2C#N)ncn1,Potency,[1],6.83 µM (active)
COc1ccc(C(c2ccc(OC)cc2)C(Cl)(Cl)Cl)cc1,Potency,[2],43.4 µM [inconclusive] (active)
same,Potency,[3],4.97 µM (active)
c1ccc2c(c1)Sc1ccccc1N2CC1CN2CCC1CC2 (stereo unspecified),Potency,[4],inactive
same,Potency,[5],3.55 µM (active)
COc1cc(OC)c(OC)cc1C=O,Potency,[3],inactive
CNC(=O)Oc1cc(C)c(SC)c(C)c1,outcome,[6],inactive
O=C(Nc1ccccc1-c1ccc(Cl)cc1)c1cccnc1Cl,Potency,[2],inactive
same,Potency,[3],inactive
same,Potency,[7],51.9 µM (active)
same,Potency,[5],inactive
CCC(C)=O,outcome,[8],inactive
Nc1ccc([N+](=O)[O-])cc1,Potency,[9],43.6 µM (active)
same,Potency,[5],inactive
CN1CSC(=S)N(C)C1,Potency,[4],inactive
same,Potency,[3],inactive
same,Potency,[7],inactive
same,outcome,[8],inactive
same,outcome,[10],inactive
OCC(c1ccc(Cl)cc1)c1ccc(Cl)cc1,Potency,[11],inactive
same,outcome,[8],inactive
O=[N+]([O-])c1c(Cl)c(Cl)cc(Cl)c1Cl,Potency,[2],inactive
same,Potency,[11],inactive
same,Potency,[5],inactive
Cc1nnc2n1-c1sc(CCc3ccc(CC(C)C)cc3)cc1C(c1ccccc1Cl)=NC2C (stereo unspecified),Potency,[4],23.9 µM (active)
O=C1C(I)=CC(=C(c2cc(I)c(O)c(I)c2)c2ccccc2C(=O)O)C=C1I,Potency,[2],7.56 µM [inconclusive] (active)
same,Potency,[3],inactive
same,outcome,[6],inactive
same,Potency,[5],inactive
same,max activation,[12],-1.41%
same,Potency,[13],inactive
CCN(CC)C(=O)Cl,outcome,[6],inactive
C[C@]12CC[C@@H](O)C[C@@H]1CC[C@@H]1[C@@H]2CC[C@]2(C)C(=O)CC[C@@H]12,outcome,[6],inactive
CC1COC(Cn2cncn2)(c2ccc(Oc3ccc(Cl)cc3)cc2Cl)O1 (stereo unspecified),Potency,[14],1.93 µM (active)
same,outcome,[8],inactive
same,outcome,[6],inactive
Cc1cc(C(C)(C)c2ccc(O)c(C)c2)ccc1O,Potency,[4],inactive
same,Potency,[14],9.23 µM (active)
same,outcome,[8],inactive
same,outcome,[10],inactive
CCCCC(CC)COC(=O)c1ccc(C(=O)OCC(CC)CCCC)cc1 (stereo unspecified),outcome,[8],inactive
CCOC(=O)C(O)(c1ccc(Cl)cc1)c1ccc(Cl)cc1,Potency,[9],19.5 µM (active)
same,Potency,[15],inactive
same,Potency,[1],19.5 µM (active) and 68.6 µM (active)
same,Potency,[2],55.5 µM [cytotoxic] (active) and 54.9 µM [inhibitor] (active)
same,Potency,[11],inactive
Cc1ccc(N(SC(F)(Cl)Cl)S(=O)(=O)N(C)C)cc1,Potency,[4],inactive
same,Potency,[1],8.63 µM (active)
ClC1=C(Cl)[C@]2(Cl)[C@@H]3[C@@H](Cl)[C@H]4O[C@H]4[C@@H]3C1(Cl)C2(Cl)Cl,Potency,[2],inactive
same,Potency,[11],inactive
same,outcome,[10],inactive
CCc1cccc(C)c1N,outcome,[10],inactive
O=C(O)C(c1ccc(Cl)cc1)c1ccc(Cl)cc1,outcome,[10],inactive
Clc1ccccc1-c1ccccc1Cl,Potency,[4],inactive
same,Potency,[11],inactive
same,Potency,[14],inactive
